MPTP block = inhibitors of mitochondrial permeability transition pore; inhibition, % at 10 µM; hit rate 1.4% among 360,000; AID 602449; isolated mouse mitochondria, Ca2+ swelling absorbance, 30 min;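 active = inhibition of 50% or more, scaled per plate between neutral and stimulator controls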;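 note: 0% = DMSO wells given calcium and 100% = 1 mM EGTA wells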
NR3A LBD binder = NR3A (human) ligand-binding domain modulation | hit rate 2.5% among 340,000 | AID 1259313 | Tm shift relative to glycine control, % at 25 µM | NR3A LBD differential scanning fluorimetry, Tm shift; 0% = protein alone, 100% = glycine-bound protein;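 active = melting temperature shift of at least 10% of the positive control shift, at one fixed dose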
TMEM16A inh = mouse TMEM16A channel inhibition, primary screen; Q8BHY3; HEK293 TMEM16A/YFP iodide influx fluorescence, ionomycin; normalized B-score (activity score, 25-100; higher = stronger inhibition) at 10 µM; hit rate 1.2% among 310,000;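 active = ratio plate-corrected score three or more library SD toward inhibition, starting fluorescence score within five deviations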;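 note: score derived from kinetic fluorescence span divided by baseline fluorescence per well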
CRFBP-R2 block = blocks CRF-induced signaling of the CRF-BP/CRF-R2 complex. HEK293 CRF-R2/CRF-BP, CRF-induced calcium fluorescence. inhibition, % at 11.8 µM. hit rate 0.59% among 350,000;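 active = inhibition of the ligand-induced calcium signal above about 50% at the single tested concentration, limit read from the data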
ANO1 activ = mouse TMEM16A channel activation, primary screen; Q8BHY3; HEK293 TMEM16A/YFP-H148Q/I152L, iodide quench fluorescence; stronger effect = lower value; B-score at 10 µM; hit rate 0.3% among 340,000;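 active = fluorescence-ratio B-score plate-corrected deviation score at least 3 library SD below zero, with starting fluorescence score within 5 deviations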;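 note: channel opened by trigger with iodide after compound preincubation; score built on the fluorescence ratio of max minus min over baseline; more negative score means more quench and so TMEM16A activation or potentiation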
CRFBP-R2 agonist = agonists of human CRF-binding protein/CRF-R2 receptor complex; HEK293 CRF-R2/CRF-BP, calcium dye fluorescence (FLIPR); percent of saturating CRF peptide response; activation, % at 13.2 µM; hit rate 0.46% among 350,000; AID 588473;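 active = activation of at least 50%, plus an integration ratio under a set limit after plate pattern correction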;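 note: plate controls were neutral control wells without compound for no effect and CRF at EC100 for full effect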
* marks the source's active call; other numbers are inactive results. Sampled rows, rich in hits. Any-hit rate of the full collection: about 5.1%.

For CC(=O)Cc1nsc(NC(=O)c2ccc(COc3ccccc3C)o2)n1 the results were MPTP block -1, NR3A LBD binder 0, TMEM16A inh inactive, CRFBP-R2 block 35, ANO1 activ inactive and CRFBP-R2 agonist -2.
For Cc1ccc([N+](=O)[O-])cc1S(=O)(=O)Nc1cccc(-c2ccc(N3CCCC3)nn2)c1 the results were MPTP block 1, NR3A LBD binder 12*, TMEM16A inh inactive, CRFBP-R2 block -4, ANO1 activ inactive and CRFBP-R2 agonist -3.
Screening Cc1ccc(S(=O)(=O)Nc2ccccc2NS(=O)(=O)c2ccc(C)cc2)cc1 returned MPTP block 15.
Screening O=C(c1ccc2snnc2c1)N1CCN(c2ccccn2)CC1 returned MPTP block -2, NR3A LBD binder 1, TMEM16A inh inactive, CRFBP-R2 block 79*, ANO1 activ inactive and CRFBP-R2 agonist 0.
Screening NS(=O)(=O)c1ccc(NC(=O)c2cc(-c3ccccc3O)n[nH]2)cc1 returned MPTP block -1, NR3A LBD binder 34*, TMEM16A inh inactive, CRFBP-R2 block 5, ANO1 activ inactive and CRFBP-R2 agonist 0.
`CCOc1ccccc1NC(=S)N1CCN(c2ccc(O)cc2)CC1` gave MPTP block 2, NR3A LBD binder 7, TMEM16A inh inactive, CRFBP-R2 block -4, ANO1 activ inactive and CRFBP-R2 agonist -2.
`CC(=O)Nc1ccc(C(=O)Nc2ccc(S(=O)(=O)N3CCCCC3)cc2)cc1` gave MPTP block 4, NR3A LBD binder 23*, TMEM16A inh inactive, CRFBP-R2 block -11, ANO1 activ inactive and CRFBP-R2 agonist 0.
`COc1cc(NC(=O)c2ccnc(N)c2)cc(C(=O)Nc2cccc(C(F)(F)F)c2)c1` gave MPTP block 0, NR3A LBD binder 13*, TMEM16A inh inactive, CRFBP-R2 block 4, ANO1 activ inactive and CRFBP-R2 agonist 2.
For C/C=C(/C)C(=O)OC1CC(C)(C)C[C@H]2C3=CC[C@@H]4[C@@]5(C)CCC(O[C@@H]6O[C@@H](C(=O)O)[C@@H](O)C(O[C@@H]7OC[C@H](O)[C@@H](O)[C@@H]7O[C@@H]7OC(CO)C(O)[C@@H](O)[C@@H]7O)C6O[C@@H]6OC(CO)C(O)C(O)C6O)[C@@](C)(CO)[C@@H]5CC[C@]4(C)[C@]3(C)CC(O)[C@@]12CO (some centres not stated) the results were MPTP block 0, NR3A LBD binder -1, CRFBP-R2 block -40, ANO1 activ -37* and CRFBP-R2 agonist 112*.
Screening CCOC(=O)N1CCN(CC(O)c2ccc3cc[nH]c3c2)CC1 (configuration not stated) returned MPTP block 1, NR3A LBD binder -2, TMEM16A inh inactive, CRFBP-R2 block -38, ANO1 activ inactive and CRFBP-R2 agonist 58*.
`C[C@H](CO)N1C[C@H](C)[C@@H](CN(C)S(=O)(=O)c2ccccc2)Oc2ccc(NC(=O)Nc3ccc4c(c3)OCO4)cc2C1=O` gave MPTP block 0, NR3A LBD binder -3, CRFBP-R2 block 12, ANO1 activ inactive and CRFBP-R2 agonist -1.
`CCOc1c(C)cnc2c1c(=O)n(CC(=O)NCC1CCCO1)c(=O)n2C` (configuration not stated) gave MPTP block -1, NR3A LBD binder 1, TMEM16A inh inactive, CRFBP-R2 block 7, ANO1 activ inactive and CRFBP-R2 agonist 1.
`Nc1cccc(C(=O)OCC(=O)Nc2cccc3c2C(=O)c2ccccc2C3=O)c1` gave MPTP block 0, NR3A LBD binder 33*, TMEM16A inh inactive, CRFBP-R2 block 4, ANO1 activ inactive and CRFBP-R2 agonist 3.
For CC(=O)c1sc(NC(=O)CCN2C(=O)c3ccccc3C2=O)nc1C the results were MPTP block 3, NR3A LBD binder 17*, TMEM16A inh inactive, CRFBP-R2 block -16, ANO1 activ inactive and CRFBP-R2 agonist 0.
`CN(Cc1ccc(F)cc1)C(=O)c1ccc(NS(=O)(=O)c2ccccc2)cc1` gave MPTP block -2, NR3A LBD binder 13*, TMEM16A inh inactive, CRFBP-R2 block 3, ANO1 activ inactive and CRFBP-R2 agonist 0.
Screening COc1cc(OC)cc(C(=O)NCC(=O)NCC(c2ccco2)N2CCCCC2)c1 (configuration not stated) returned MPTP block 0, NR3A LBD binder 0, CRFBP-R2 block -6, ANO1 activ inactive and CRFBP-R2 agonist -1.
CC(=O)Nc1cccc(/C(C)=N/Nc2nc3ccccc3s2)c1 was read as MPTP block -1, NR3A LBD binder 31*, TMEM16A inh inactive, CRFBP-R2 block -7, ANO1 activ inactive and CRFBP-R2 agonist 0.
For O=P(CCc1ccccc1)(c1ccccc1)c1ccccc1 the results were MPTP block 0, NR3A LBD binder -3, CRFBP-R2 block -6, ANO1 activ inactive and CRFBP-R2 agonist -1.
`Cc1ccc(S(=O)(=O)N2[C@@H](c3cccc(Cl)c3)C(C(=O)O)=CC[C@H]2c2ccc(C(C)C)cc2)cc1` gave MPTP block 4, NR3A LBD binder -3, TMEM16A inh 100*, CRFBP-R2 block 30, ANO1 activ inactive and CRFBP-R2 agonist 27.
CC(C)(C)OC(=O)N1CCC(C(=O)O)CC1 was read as MPTP block -2, NR3A LBD binder 3, TMEM16A inh inactive, CRFBP-R2 block -10, ANO1 activ inactive and CRFBP-R2 agonist 0.
Screening Cc1ccccc1N1CCN(C2CCCN(C(=O)c3ccc(Cl)s3)C2)CC1 (configuration not stated) returned MPTP block 0, NR3A LBD binder 11*, TMEM16A inh inactive, CRFBP-R2 block 27, ANO1 activ inactive and CRFBP-R2 agonist -1.
CCOc1ccc(C(=O)Nc2cccc(C(=O)O)c2)cc1Cl was read as MPTP block 0, NR3A LBD binder 1, TMEM16A inh inactive, CRFBP-R2 block -8, ANO1 activ inactive and CRFBP-R2 agonist 3.
Screening Nc1ccc(C(=O)N/N=C/c2c[nH]c3ccccc23)cc1 returned MPTP block -1, NR3A LBD binder 21*, TMEM16A inh inactive, CRFBP-R2 block -3, ANO1 activ inactive and CRFBP-R2 agonist -1.
Cc1ccc(F)c(CNC(=O)C2(C)CCCN2C(=O)C(C)C)c1F (configuration not stated) was read as MPTP block 0.
COC(=O)C[C@@H]1C=C[C@@H](NC(=O)C2CCC2)[C@@H](CO)O1 was read as MPTP block -2.
Screening O=C(Nc1cccc(F)c1)c1cc(S(=O)(=O)N2CCOCC2)ccc1N1CCCC1 returned MPTP block 0, NR3A LBD binder 2, CRFBP-R2 block -35, ANO1 activ inactive and CRFBP-R2 agonist 66*.
For Cc1cc(O)c(-c2cc(C(=O)Nc3ccc(S(=O)(=O)N4CCOCC4)cc3)[nH]n2)cc1C the results were MPTP block 18, NR3A LBD binder 32*, TMEM16A inh inactive, CRFBP-R2 block -17, ANO1 activ inactive and CRFBP-R2 agonist 0.
